A word on the inhibition: it is the change of the read-out against control, counted positive when it falls.

Here are results for 92 compounds from PubChem BioAssay AID449762 (Southern Research Specialized Biocontainment Screening …, 2010).

Several values for one entry are separate records, joined by “and”; a condition that tells them apart may be missing. Equal values may be shown once. About 1,900 (0.58%) of roughly 330,000 compounds were called active. Roughly 4% stayed inconclusive and do not appear here. A selection follows. Potency and affinity values are given separately. Unmarked numbers belong to inactive results. Rule as the data show it: inconclusive = inhibition above about 70% without an active follow-up result; inactive = below that.

The test is described as follows: M. tuberculosis growth inhibition, HTS (AID 449762).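 Also: bacterial growth assessed after seven days of incubation.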 Conditions: M. tuberculosis H37Rv growth inhibition, 7H9 media; at 25 µM; hits give high values.
For the compound `COc1ccc(Cl)cc1NC(=O)Nc1ccc(Br)cn1`, the inhibition was 5.18%.
The figure for `CC(Oc1ccc(-c2nccc(-c3ccccn3)n2)cc1)C(=O)NN` (configuration not stated) is -4.92%; for `O=C(O)COc1ccc(-c2nccc(-c3ccccn3)n2)cc1` it is 0.08%; for `CC(=O)CSc1nc2ccccc2s1` it is -0.04%.
For `O=C(CSc1nc2ccccc2s1)CSc1nc2ccccc2s1` the value was 12%.
The figure for `FC(F)(F)c1nc2ccccc2c2nc3ccccc3n12` is 9.4%; for `c1ccc(-c2nc3ccccc3c3nc4ccccc4n23)cc1` it is -1.99%.
In the case of `COc1ccc(Cc2nc3ccc(C(=O)NCCSC)cc3o2)cc1`, the inhibition was 2.47%.
Regarding `COC(=O)CCNC(=O)c1ccc2nc(Cc3ccc(OC)c(OC)c3)oc2c1`, the inhibition was -1.6%.
For `C/C(=N\NC(=O)C1CC1c1ccccc1)c1ccc(C)s1` (configuration not stated) the value was -2.49%.
In the case of `CCOC(=O)Cc1nn(Cc2nc(-c3ccc(C)cc3)cs2)c(=O)c2ccccc12`, the inhibition is -4.15%.
For `Cn1nc(-c2ccc(OCC(N)=O)cc2)c2ccccc2c1=O`, the inhibition is -19.8%.
The figure for `CNC(=O)COc1ccc(-c2nn(C)c(=O)c3ccccc23)cc1` is -7.66%.
For the compound `CCOC(=O)N1CCN(S(=O)(=O)c2ccc(C(=O)Nc3nc4c(s3)CC(C)CC4)cc2)CC1` (configuration not stated), the inhibition was 16.7%.
Consider `C#CCn1cnc2c(oc3ccccc32)c1=O`, for which the inhibition is 2.24%.
Regarding `COc1ccc(Br)cc1-c1nc(CCl)cs1`, the inhibition is 60.4%.
For `Cc1cc(C)n2nc(CC#N)c(C#N)c2n1` the value was 1.45%; for `N#C/C(=C\c1ccccn1)c1ccccn1`, -3.85%; for `CCc1ccc(N2C(=O)CN(Cc3cccs3)C2=S)cc1`, 38.7%.
Consider `COc1ccccc1Nc1nc(N)nc(CN2CCN(Cc3ccccc3)CC2)n1`, for which the inhibition was 43.2%.
For `COc1ccc(OCc2nc(N)nc(Nc3ccccc3OC)n2)cc1` the value was 2.69%; for `O=C(CNC(=O)c1ccc(Br)o1)NC12CC3CC(CC(C3)C1)C2`, 5.74%.
With `COc1ccc(CN2C(=NC(=O)COc3ccccc3)SC3CS(=O)(=O)CC32)cc1` (configuration not stated), the inhibition is -7.1%.
As for `Cc1cc(C)n2nc(SCCCC(=O)c3ccc(F)cc3)nc2n1`, the inhibition is -9.89%.
Consider `CN(C)N=Nc1ccc2nc[nH]c2c1`, for which the inhibition is -2.52%.
For `NC(=O)c1[nH]cnc1N` the value was -17.9% and 7.5%; for `O=C1CCCCN1CCC(=O)N1CCCC(N2CCN(c3cccc(Cl)c3)CC2)C1` (configuration not stated), -10.9%.
As for `O=C(NNC(=O)C1CC(c2cccs2)=NO1)Nc1ccc(Cl)cc1` (configuration not stated), the inhibition was -0.49%.
The figure for `Cc1cc(=O)[nH]c(SCC(=O)N(CCC#N)c2ccccc2)c1C#N` is -2.5%; for `CCCCNC(=S)N1CCn2cccc2C1c1cccnc1` (configuration not stated) it is -0.76%; for `C=C1C(=O)[C@@]23[C@H](O)C[C@@H]4C(C)(C)CC[C@H](O)[C@]4(C)[C@@H]2C[C@H](O)[C@@H]1[C@H]3O` it is 62.1%.
For `COc1cc(-c2ccc3c(=O)c4ccccc4sc3c2)cc(OC)c1OC` the value was 8.35%.
For the compound `CCOC(=O)c1c(C)oc2ccc(NS(=O)(=O)c3ccc4c5c(cccc35)C(=O)N4)cc12`, the inhibition is 62.7%.
`Cc1oc2c(cc(NS(=O)(=O)c3ccc4c5c(cccc35)C(=O)N4)c3ccccc32)c1C(=O)OC(C)C`: the inhibition was 51%.
With `Nc1nc(SCc2ccccc2)ns1`, the inhibition is 15%.
In the case of `Nc1nc(SCc2ccc(Cl)cc2Cl)ns1`, the inhibition is 22.1%.
Take `CC1(C)CC[C@]2(C(=O)O[C@@H]3OC(CO)[C@@H](O)[C@H](O)[C@H]3O)CC[C@]3(C)C(=CCC4[C@@]5(C)CC[C@H](O[C@@H]6OC(C(=O)O)[C@@H](O)[C@H](O)[C@H]6O)C(C)(C)C5CC[C@]43C)[C@@H]2C1` (some centres not stated): the inhibition is 1.92%.
The figure for `CN(CC(=O)Nc1cccc(F)c1)C(=O)c1ccc(-c2cccc(C(F)(F)F)c2)o1` is 0.48%.
As to `CCOc1ccccc1N(CC(=O)Nc1cccc2ccccc12)S(C)(=O)=O`, the inhibition was -0.92%.
As to `CC1(C)Cc2c(c(N3CCOCC3)nc3sc4c(NCCN5CCOCC5)nnnc4c23)CS1`, the inhibition was 36.9%.
Consider `CC1(C)Cc2c(c(N3CCOCC3)nc3sc4c(NCC5CCCO5)nnnc4c23)CS1` (configuration not stated), for which the inhibition was 11.7%.
As to `O=S(=O)(NC1=NCCC1)c1cccc(NS(=O)(=O)c2ccc(OC(F)(F)F)cc2)c1`, the inhibition is -9.41%.
For `COc1ccccc1N(CC(=O)NCCc1ccccc1)C(=O)CCC(=O)Nc1ccccn1` the value was -2.52%; for `COc1ccc(NC(=O)N2CCC3(CC2)OCCO3)cc1OC`, 1.68%; for `COc1ccc(NC(=O)CSc2nnc(-c3ccccn3)n2N)cc1`, 8.63%.
For `COc1ccc(NC(=O)CSc2nnc(-c3ccco3)n2N)cc1Cl` the value was 46.6%.
On to `CC(C)(C)c1ccc(C(=O)NCC(=O)NNC(=O)c2ccccc2O)cc1`, for which the inhibition was 8.86%.
`O=C(N/N=C/c1ccncc1)c1cc2c(ccc3ccccc32)o1`: the inhibition is 1.21%.
The figure for `O=C(O)c1ccc(/C=N/NC(=O)c2cc3c(ccc4ccccc43)o2)cc1` is 4.81%; for `CC(C)(C)c1ccc(OCC(=O)Nc2ccc(C(=O)Nc3ccccc3C(=O)O)cc2)cc1` it is -6.72%.
For `Cc1ccc(N=Cc2ccc[nH]2)c(O)c1` the value was 2.98%; for `O=C1NCC(O)=C1C=NCCO`, 4.69%; for `O=C1NCC(O)=C1C=NCCCO`, -4.48%.
The figure for `Fc1ccc(N=Cc2ccc[nH]2)cc1` is 13.1%.
In the case of `N#CCCn1cc(C(=O)Nc2cccc(C(=O)O)c2)c(-c2ccc(Cl)cc2)n1`, the inhibition was -2.32%.
In the case of `Cc1ccccc1COc1ccc(-c2nnn(CC(=O)O)n2)cc1`, the inhibition is 0.49%.
For `CCOc1ccc(NC(=O)CN(C)C(=O)c2c(-c3ccccc3)noc2C)cc1OCC`, the inhibition was -10.4%.
The figure for `CCc1ccccc1NNC(=O)CCc1ccccc1` is 4.45%; for `Cc1ccc(NC(=O)CCC(=O)NNC(=O)CCc2ccccc2)c(C)c1` it is 8.11%; for `CCOC(=O)CSc1nnc(CSc2nc3sc4c(c3c(=O)[nH]2)CCC4)n1C` it is -1.21%.
In the case of `COCCN1C(=O)C(CC(=O)Nc2ccccc2)SC1=Nc1ccc(OC)cc1` (configuration not stated), the inhibition was 6.34%.
For `Cc1ccc(NC(=O)c2cc(-c3ccccc3)nn2-c2ccccc2)c(Br)c1` the value was 62.5%; for `Cc1ccc(NC(=O)c2cc(-c3ccccc3)nn2-c2ccccc2)cc1`, 0.76%.
On to `Cc1ccnc(NC(=O)COC(=O)C2COc3ccccc3O2)n1` (configuration not stated), for which the inhibition is -4.37%.
`CCOc1ccc(S(=O)(=O)N2CCCCC2)cc1NS(=O)(=O)c1cccs1`: the inhibition was -3.42%.
Regarding `COc1cc([C@@H]2c3cc4c(cc3[C@@H](OC)[C@H]3COC(=O)[C@H]23)OCO4)cc(OC)c1O`, the inhibition was -15.3%.
On to `COc1cc([C@@H]2c3cc4c(cc3[C@H](O)[C@H]3COC(=O)[C@H]23)OCO4)cc(OC)c1OC`, for which the inhibition was -2.97%.
The figure for `Cc1ccc(NC(=O)c2ccc3ccccc3n2)nc1` is 5.21%; for `CCc1ccc(NC(=O)C(C)OC(=O)c2ccc(NS(=O)(=O)c3ccc(C)c([N+](=O)[O-])c3)cc2)cc1` (configuration not stated) it is -6.87%.
For `COc1ccc(CCNC(=O)C2CC(c3cccc([N+](=O)[O-])c3)=NO2)cc1` (configuration not stated) the value was 2.77%; for `CC(C)Cc1nn2c(=O)cc(CSCC(=O)Nc3ccccc3F)nc2s1`, -6.22%; for `Cc1cc(C(=O)CSc2ccc(Cl)cc2)cc(C)c1OC(=S)N(C)C`, -12.1%.
The figure for `Cc1ccc(N2C(=O)N(CC(=O)c3cc(C)ccc3C)C(=O)C2C)cc1` (configuration not stated) is 4.01%; for `CCOc1ccc(NC(=S)NC(=O)c2cccnc2)c([N+](=O)[O-])c1` it is 6.15%; for `Cn1c(O)c(C=NCCN2CCNCC2)c(=O)n(C)c1=O` it is -6.91%.
Regarding `O=c1[nH]c(=S)n(C2CCCCC2)c(O)c1C=NCCN1CCOCC1`, the inhibition is 4.57%.
The figure for `O=C(O)CC1S/C(=N/N=C/c2ccccn2)NC1=O` (configuration not stated) is -2.11%; for `O=C1N/C(=N\N=C\c2ccc3ncccc3c2)SC1Cc1ccc(SC(F)F)cc1` (configuration not stated) it is -20.7%.
For `O=S(=O)(NCc1ccccn1)c1ccc(Cl)s1` the value was 32.5%; for `N/C(=N\OC(=O)Nc1ccc(Cl)cc1)c1ncc(C(F)(F)F)cc1Cl`, 3.09%.
Take `N/C(=N\OC(=O)Nc1ccccc1)c1ncc(C(F)(F)F)cc1Cl`: the inhibition is -4.86%.
Take `Cc1ccc(CNC(=O)CNC(=O)[C@@H]2Cc3ccccc3CN2C(=O)OC(C)(C)C)cc1`: the inhibition was 4.75%.
The figure for `c1ccc(-c2cn(-c3ccccc3)c3[n+]2CCCS3)cc1` is -1.4%; for `Cc1ccc(-c2cn(-c3ccccc3)c3[n+]2CCCS3)cc1` it is 4.87% and -0.5%; for `Cc1ccccc1CNC(=O)Nc1ccc(Cl)cc1` it is 8.74%.
The figure for `CCOC(=O)/C(=C/C=C/c1ccccc1)NC(=O)c1ccccc1` is 5.87%; for `CCOC(=O)/C(=C\C=C\c1ccccc1)NC(=O)c1ccccc1` it is -0.56%.
As to `O=Cc1cccc(Oc2ccc([N+](=O)[O-])cc2[N+](=O)[O-])c1`, the inhibition is 6.01%.
For `Cc1nn(S(=O)(=O)N(C)C)c(C)c1CN1C(=O)c2ccccc2C1=O` the value was -3.78%; for `Cc1c(CN(C)C)c2c(n1C)C(=O)c1ccc(Br)cc1-2`, -6.76%.
The figure for `Cc1c(CN(C)C)c2c(n1Cc1ccccc1)C(=O)c1ccccc1-2` is -0.73%; for `CC(C)(C)[C@@H]1C=C(C(N)=O)O[C@H](OCc2ccc(CO)cc2)C1` it is 3.59%.
